Screens (PubChem BioAssay)
GBA mod – Glucocerebrosidase | Lysosomal acid glucosylceramidase (Homo sapiens), P04062 | purified enzyme, resorufin glucoside fluorescence (screen aimed at inhibitors), 20 min | Potency, µM | 48,000 compounds, 1.1% hits | AID 360, 2006; in the data active = potency below about 15 µM; inconclusive = mostly about 16 µM to 33 µM;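 also: the screen sought inhibitors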
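Compounds titrated against 0.2 nM normal enzyme, 30 uM resorufin beta-D-glucopyranoside substrate, citrate/phosphate buffer with taurocholate and tween-20, pH 5.9. Reaction ran 20 min at room temperature; fluorescence (Ex 548/Em 600) gave AC50.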
Bst PK mod – Pyruvate Kinase | purified pyruvate kinase, luminescence ATP production; ribose 5-phosphate activator present at AC10 | 51,000 compounds, 1.2% hits | Potency, µM | AID 361, 2006; in the data active = potency below about 11 µM; inconclusive = mostly about 12 µM to 25 µM;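 the screen sought inhibitors and activators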;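 also: scaled between full activation by ribose 5 phosphate and full inhibition by luteolin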
TSHR ag – qHTS Assay for Agonists of the Thyroid Stimulating Hormone Receptor; Thyrotropin receptor (Homo sapiens), P16473; AID 926, 2007; HEK293-CNG-TSHR cells (CNG channel as cAMP sensor), membrane potential dye, cAMP; Potency, µM (top dose mostly 57.1 µM), for inactives: top-dose activation, most hits filed as activators; 73,000 compounds, 0.48% hits; active = well fitted activation curve with a large enough effect in the main read-out, with a control signal flat, not every such curve was filed as active; inconclusive = small, poorly fitted or top-dose-only effect, or a change in a side signal; inactive = no such curve, though single readings can be large or run the other way; % of control where 0% means no effect;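 also: the control signal comes from parental cells without the receptor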
Target sequence (P16473 whole entry, looked up): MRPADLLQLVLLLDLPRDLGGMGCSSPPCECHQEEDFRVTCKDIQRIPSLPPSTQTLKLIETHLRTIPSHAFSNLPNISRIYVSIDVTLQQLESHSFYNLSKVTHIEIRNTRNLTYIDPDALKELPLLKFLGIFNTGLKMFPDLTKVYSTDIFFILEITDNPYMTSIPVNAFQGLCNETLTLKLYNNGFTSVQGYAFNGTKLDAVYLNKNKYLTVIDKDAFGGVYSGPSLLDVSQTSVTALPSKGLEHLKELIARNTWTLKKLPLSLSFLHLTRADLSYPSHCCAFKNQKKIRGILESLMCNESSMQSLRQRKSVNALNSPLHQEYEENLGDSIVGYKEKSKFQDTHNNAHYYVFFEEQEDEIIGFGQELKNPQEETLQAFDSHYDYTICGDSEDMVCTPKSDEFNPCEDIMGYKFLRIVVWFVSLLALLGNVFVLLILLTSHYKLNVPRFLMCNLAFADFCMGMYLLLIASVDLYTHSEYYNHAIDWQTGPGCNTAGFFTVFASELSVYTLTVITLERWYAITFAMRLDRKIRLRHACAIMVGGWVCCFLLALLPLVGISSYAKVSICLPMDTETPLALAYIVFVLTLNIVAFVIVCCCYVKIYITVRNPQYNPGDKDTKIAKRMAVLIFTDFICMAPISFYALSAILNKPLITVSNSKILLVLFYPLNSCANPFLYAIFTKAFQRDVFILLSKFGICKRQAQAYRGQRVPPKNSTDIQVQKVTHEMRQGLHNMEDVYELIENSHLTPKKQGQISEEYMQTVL
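HEK 293 cells stably expressing TSHR and a cAMP-gated CNG channel; parental CNG-only cells as counterscreen. Cells preloaded 60 min with membrane potential dye plus 100 uM RO 20-1724, then compound 30 min; fluorescence read at 590 nm.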
Luciferase inh – qHTS Assay for Inhibitors of Firefly Luciferase; Potency, µM (top dose mostly 57.1 µM), without a hit: at the highest dose activity change, negative = inhibition, most hits filed as inhibitors; purified firefly luciferase, luminescence, 8 min; 72,000 compounds, 2.2% hits; also: % is scaled to controls: 0 for no effect and ±100 for the full control effect; nearly all actives have a fitted effect of over 40% in size
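Titration-based qHTS; buffer 50 mM imidazole pH 7.2, 50 mM KCl, 7 mM MgCl2, 10 uM ATP, 0.01% Tween 20, 0.05% BSA; luciferase/luciferin detector mix added after compound; 8 min, ambient; luminescence.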
HEK293 cAMP ctrl – qHTS Assay for Agonists of the Thyroid Stimulating Hormone Receptor: Activators of Intracellular cAMP Concentrations in Parental HEK 293; parental HEK293 CNG cAMP sensor, membrane potential fluorescence; Potency, µM (series often up to 57.1 µM), without a hit: at the highest dose activation, usual class: activators; 73,000 compounds, 2.5% hits; AID 938, 2007; also: % of control where 0% means no effect; nearly all actives have a fitted effect of over 55% in size
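Counterscreen for endogenous-receptor signalling: CNG-channel HEK 293 cells report cAMP rise by membrane depolarization. After 60 min dye equilibration with 100 uM RO 20-1724, compounds incubated 30 min before bottom-read fluorescence at 590 nm.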
* marks the source's active call; other numbers are inactive results; i = inactive; u = inconclusive; x = no result given; [ ] = dose if it differs, or a comment. In the library only some 5.8% were active in any assay of this set; here they are far more common. Unless noted, calls follow the shape of the dose curve; as a rule, active = well fitted curve in the direction sought with a large enough effect; inconclusive = small, poorly fitted or top-dose-only effect, or another doubt; inactive = no such curve, though single readings can be large; an effect the other way counts as inactive or inconclusive. Potency is read from the fitted curve at half-maximal effect.

SMILES | GBA mod | Bst PK mod | TSHR ag | Luciferase inh | HEK293 cAMP ctrl
CN(C)CC(CN(C)C)c1ccccn1 | x | x | x | 2%[11.4 µM] | 2%[11.4 µM]
Cc1ccc(S(=O)(=O)N2CCC(C(=O)NC3CCCCCC3)CC2)cc1 | x | x | 15%[11.4 µM] | 1% | 2%[11.4 µM]
O=C(NCc1ccco1)C(c1cccs1)N(Cc1ccccc1)C(=O)Cn1nnc2ccccc21 (stereo not given) | >77 | >57 | u | -1% | 10µM*
NC1=NC2(CCCCC2)n2c(nc3ccccc32)N1 | i | >57 | -14% | 0% | 3%
CCOC(=O)c1c(C)nc2sccn12 | >77 | >11 | 3% | 0% | 5%
CCOc1ccc(-n2c(-c3ccco3)n[nH]c2=S)cc1 | >77 | 9.4* | x | -7% | 0%
CCCN(CCC)C[C@@H]1CCCCN1CCNC(=O)N1c2ccccc2C(=O)Nc2cccnc21 | x | x | 5% | 1% | 15%
CCOC(=O)c1sc(NC(=O)c2c(C)nn(Cc3ccccc3)c2C)cc1C | >77 | x | 2% | 5µM* | 22%
O=c1c2ccccc2sn1-c1cc(S(=O)(=O)N2CCOCC2)ccc1N1CCOCC1 | u | >57 | -10% | 13µM* | -2%
FC(F)(F)c1ccccc1-c1ccc2ncnc(NCc3cccs3)c2c1 | x | x | u | 1%[2.29 µM] | 10µM*
COc1ccc(C(=O)c2oc3ccc(OC)cc3c2N)cc1 | x | x | -23% | 10µM* | 1%
Cc1ccc(Cl)cc1N1CCN(S(=O)(=O)c2ccc3c(c2)OCCO3)CC1 | u | >57 | 9% | 3% | 20%
COc1ccccc1-c1nc(C#N)c(N2CCN(c3cccc(Cl)c3)CC2)o1 | >77 | >57 | u | 2% | u
CC(C)(C)c1c2c(c(C(C)(C)C)c3c1OCN(Cc1ccccc1)C3)OCN(Cc1ccccc1)C2 | x | x | 7%[11.4 µM] | 2%[11.4 µM] | -7%[11.4 µM]
CC(=O)N1CCN(c2ccc(NC(=O)c3ccccc3Br)cc2Cl)CC1 | 0.33* | >57 | 1% | -5% | -6%
Cc1noc(C)c1-c1nccc(NCc2cccnc2)n1 | x | x | -1% | 1%[2.29 µM] | 14%
COc1ccc(OC)c(-c2cc(C(=O)N3CCCc4ccccc43)no2)c1 | >77 | >57 | u | 5% | u
CCOc1ccc(CSC2=NCCN2)cc1Cl | 8.4* | >57 | 9% | 0% | 15%
O=c1c2c(nc3cc(-c4ccc(F)cc4)[nH]n13)CCCC2 | u | 5.3* | -4% | 7.9µM* | 7%
O=C(Nc1nc2ccccc2n1Cc1ccc(Cl)cc1)c1ccco1 | x | x | u | -1% | u
C=CCn1c(C)cc(C(=O)COc2ncnc3sccc23)c1C | >77 | u | 2% | 13µM* | 3%
COC(=O)[C@H](C)NC(=O)C/C=C\[C@@H](C)[C@@H](CO)OC | x | x | 2%[11.4 µM] | 0%[11.4 µM] | 4%[11.4 µM]
COC(=O)[C@@]1(Cc2ccccc2)[C@H]2c3cc(C(=O)N(C)C)n(Cc4ccccc4)c3C[C@H]2CN1C(=O)c1ccccc1 | x | x | u | x | 2.5µM*
CCc1cccc2nc3c(c([Si](CC)(CC)CC)c12)Cn1c-3cccc1=O | x | x | u | x | 25µM*
COc1ccc(C2=NOC(C(=O)N3CCCc4ccccc43)C2)cc1 (stereo not given) | >77 | x | 8% | 16µM* | 29%
SMILES | GBA mod | Bst PK mod | TSHR ag | Luciferase inh | HEK293 cAMP ctrl
Clc1ccc(OCc2nn3c(-c4ccco4)nnc3s2)c(Cl)c1 | >77 | >57 | u | 0% | 32µM*
Cc1ccc(-c2cc(C(=O)NCC3CCCO3)no2)cc1 (stereo not given) | >77 | i | -3% | 13µM* | 3%
CCCCC(=O)NC1(C(F)(F)F)C(=O)N(Cc2ccco2)C(C)=C1C(=O)OC (stereo not given) | >77 | >57 | 16µM* | 2% | 3%
COc1ccc(-c2nc3cnc(N(C)C)nc3n(CCC#N)c2=O)cc1 | x | x | -6% | -5%[11.4 µM] | 5%
CC(C)Cn1c(SCC(=O)NC(=O)NC2CCCC2)nc2ccccc21 | u | >57 | u | -1% | 32µM*
COc1ccc(C2C3=C(N=C4SCC(=O)N42)c2ccccc2CC3)cc1OC (stereo not given) | >77 | >57 | 28% | -4% | 25%
Cc1cc2ccccc2c[n+]1CC(O)C[n+]1cc2ccccc2cc1C | x | x | -8%[11.4 µM] | -1%[11.4 µM] | 5%[11.4 µM]
O=C(CN1C(=O)COc2ccccc21)N(Cc1cccnc1)Cc1cccc(F)c1 | >77 | >57 | u | 2% | 16µM*
CN(C)C(=O)c1ccc(-c2ccc3ncnc(N4CCNCC4)c3c2)cc1 | x | x | x | 1%[2.29 µM] | 5%
O=c1cnc2cnc(N3CCNCC3)nc2n1Cc1cccs1 | x | x | 9% | 0%[11.4 µM] | 19%
CC(=O)c1c(C)n(C)c2ccc(OC(=O)c3ccco3)cc12 | >77 | 8.4* | 13% | -1% | -14%
Cc1ccc(C)c(OCC(=O)Nc2nonc2NC(=O)COc2cc(C)ccc2C)c1 | >77 | >57 | u | -1% | 25µM*
COc1ccc(Cl)cc1C(=O)N(Cc1nc(-c2cccc(C)c2)no1)C(C)C | x | x | 25µM* | 2% | 12%[11.4 µM]
Nc1ccc2c(c1)C(=O)N(CC1CCCO1)C2=O (stereo not given) | >77 | >57 | 2% | 0% | 4%
CCCC/C=C/C(NC(=O)Oc1cccc(C(F)(F)F)c1)c1ccccc1 (stereo not given) | x | x | u | x | 25µM*
Cc1ccc(OCc2nc(C#N)c(N3CCN(Cc4ccccc4)CC3)o2)cc1 | >77 | >57 | u | 2% | 2µM*
CCCC(=O)N1CCc2cc(-c3nc(N)sc3C)ccc21 | u | x | -60% | u | 1%
CCC(C)NC(=O)CCC(=O)Nc1ccc2nc(N3CCOCC3)cc(C)c2c1 (stereo not given) | 6.1* | >57 | -2%[11.4 µM] | -17% | 6%
Cc1cc(N)c(-n2cc3c(=O)n(C)c(=O)n(C)c3c2)cc1C | >77 | >11 | 1% | -15% | 2%
CN(C)c1ccc(NC(=O)CCCc2ccccc2)cc1 | >77 | x | -17% | 25µM* | -10%
c1c2c(cc3sc(N4CCCCC4)nc13)OCO2 | >77 | 6.2* | 3% | 6.3µM* | 14%
CNC(=O)c1cc2ccccc2o1 | x | >26 | x | -1%[25.5 µM] | x
Cc1cc(NC(=O)COc2cccc(C)c2C)no1 | x | x | 8% | -8% | 9%
COc1ccc(S(=O)(=O)N2CCCCCC2)cc1C(=O)OCc1c(C)noc1C | >77 | >57 | 11% | 1% | 5%
